Assay outcomes deposited in PubChem BioAssay by several laboratories.
An excerpt weighted towards active compounds, which were near 6.2% of everything screened.
SUMO Mot1 rescue – yeast Mot1-301 growth rescue at high temperature, primary screen, SUMOylation pathway inhibitor project, S. cerevisiae, ATP luminescence, 38.5C; S. cerevisiae Mot1-301 growth rescue; percent above DMSO median, 100 means doubled; growth rescue, % at 18.8 µM; hit rate 1% among 320,000; AID 2716, 2010;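 active = every valid replicate shows activation above 250% relative to neutral control wells; inactive = the rest, any valid replicate at or below 250%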;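 also: OY570 slx delta 5 strain wells were the positive control but not used for scaling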
NTR1 ag – agonists of human NTR1, primary screen, imaging, U2OS cells, beta-arrestin-GFP, high content; Neurotensin receptor type 1 (Homo sapiens), P30989; NTR1-U2OS beta-arrestin-GFP spot imaging, agonist mode; activation, % at 20 µM; hit rate 0.17% among 330,000; AID 493036, 2011;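 active = activation at or above 40% of the spot to cytoplasm intensity ratio, with at least 20 cells analyzed; inconclusive = wells under 20 cells, flagged as cytotoxic or low count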;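 also: 0% = DMSO without peptide and 100% = 100 nM NTR1 peptide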
Target sequence (P30989 whole entry, looked up): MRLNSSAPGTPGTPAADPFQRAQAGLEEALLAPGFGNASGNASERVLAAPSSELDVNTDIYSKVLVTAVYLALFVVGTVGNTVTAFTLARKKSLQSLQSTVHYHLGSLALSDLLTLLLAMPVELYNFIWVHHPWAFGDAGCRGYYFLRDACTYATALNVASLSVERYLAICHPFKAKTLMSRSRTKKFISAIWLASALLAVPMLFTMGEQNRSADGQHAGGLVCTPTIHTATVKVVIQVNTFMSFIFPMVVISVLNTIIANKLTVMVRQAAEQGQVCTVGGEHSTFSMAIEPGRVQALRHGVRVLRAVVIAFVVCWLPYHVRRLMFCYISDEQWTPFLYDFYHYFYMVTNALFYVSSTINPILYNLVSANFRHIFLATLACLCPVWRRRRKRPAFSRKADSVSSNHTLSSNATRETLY
AHR activator – AHR activators, primary screen, cell-based, luminescence, luciferase reporter, human. activation, % at 5 µM. Aryl hydrocarbon receptor (Homo sapiens), P35869. hit rate 2.5% among 320,000. AHR-responsive luciferase reporter cells; in the data active = activation above about 47%;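 also: 0% = vehicle wells and 100% = reference agonist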
NR3A LBD binder – binders of NR3A ligand-binding domain, primary screen, biophysical, differential scanning fluorimetry, uHTS; NR3A LBD differential scanning fluorimetry, Tm shift; 0% = protein alone, 100% = glycine-bound protein; Tm shift relative to glycine control, % at 25 µM; hit rate 2.5% among 340,000; AID 1259313, 2017;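 active = melting temperature shift of at least 10% of the positive control shift, at one fixed dose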
AI-2 QS mod – Vibrio harveyi AI-2 quorum sensing modulators, primary screen, JMH597 strain, luminescence/OD600 ratio | activity change, % at 7.5 µM | Vibrio harveyi JMH597 AI-2 luminescence/OD600 ratio, 9 h; hits give low values; strain lacks LuxN and CqsS sensors; 0 = neutral-control median | hit rate 0.4% among 300,000; in the data active = activity change below about -75%, passing the limit was not always enough; inconclusive = no clear call, values can overlap the other calls;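 also: luminescence divided by OD600 gain over 9 h not by final OD600 alone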
Cardio protect – cardioprotection against H2O2-induced cell death, primary screen, uHTS, H9c2 cells, ATPLite luminescence | H9c2 cardiomyocytes, H2O2 injury protection, 2 h | protection from H2O2 cell death, % at 20 µM | AID 588492, 2011 | hit rate 0.63% among 360,000;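 active = compounds giving at least 50% protection of heart cells from peroxide-induced death in the single-dose screen, raw or plate-pattern-corrected value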;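 also: 0% = DMSO wells with peroxide and 100% = DMSO wells without peroxide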
The depositor's hits bear a star; ? = inconclusive; . = no result shown.

SMILES | SUMO Mot1 rescue | NTR1 ag | AHR activator | NR3A LBD binder | AI-2 QS mod | Cardio protect
COc1ccc(C(c2nnnn2C2CCCC2)N2CCC3(CC2)C(=O)NCN3c2ccccc2)cc1 (stereo not given) | . | . | . | . | . | 20
CSCCC(c1nnnn1Cc1ccccc1)N1CCC2(CC1)C(=O)NCN2c1ccccc1 (stereo not given) | . | . | . | . | . | 28
O=C(NP(=O)(N1CC1)N1CC1)c1cc(I)ccc1I | . | . | . | -4 | . | 4
CC(=NCC1CCCO1)c1c(O)n(-c2ccc(Cl)cc2)c(=O)[nH]c1=O (stereo not given) | 547* | -2 | -5 | 1 | 32 | 5
Cc1ncoc1C(=O)NCC1=C(c2ccc3ccccc3c2)C[C@@H]2CC[C@H]1N2Cc1ccco1 | . | . | . | . | . | 3
CC1=Nc2ccccc2/C1=C/c1c(O)[nH]c(=O)[nH]c1=O | -11 | 0 | 14 | 1 | 6 | 0
Cc1nc2c(=O)n(C)c(=O)nc-2n(C)n1 | -19 | 0 | -17 | 1 | -95* | -32
C1=C(CCNCc2ccccc2)CCCC1 | 34 | -1 | -3 | 11* | 7 | 4
CCOc1ccc(-n2c(O)c(/C=C3\C=Nc4ccccc43)c(=O)[nH]c2=O)cc1 | 297* | 3 | 30 | 2 | 2 | 29
CC1(O)CCN2C(=O)CCc3cccc1c32 (stereo not given) | 104 | -1 | 0 | 2 | . | 2
CCOC(=O)c1c(C)n(Cc2ccco2)c2c1cc(O)c1ccccc12 | -21 | 6 | 51* | -6 | 21 | -9
COc1cccc(OP(=O)(Nc2ccccc2)Oc2cccc(OC)c2)c1 | -8 | 13 | 4 | 1 | 3 | 70*
CN(C)c1ccccc1 | . | . | . | . | . | -1
CC(C)CCn1c(N)c(C(=O)NCc2cccs2)c2nc3ccccc3nc21 | 9 | 31 | 5 | 18* | -4 | -22
COc1cccc(-c2sc3ccccc3c2-c2ccc(OCCN3CCOCC3)cc2)c1 | 462* | 4 | 0 | 15* | . | -6
CC(C)OC(=O)c1c(N)n(Cc2ccco2)c2nc3ccccc3nc12 | -14 | 0 | 41 | 3 | 19 | 5
COc1ccc(-n2nnnc2C(CCc2ccccc2)N2CCC3(CC2)C(=O)NCN3c2ccccc2)cc1 (stereo not given) | . | . | . | . | . | -9
Cc1cccc(OP(N)(=O)Oc2cccc(C)c2)c1 | 3 | 0 | 7 | 0 | 9 | -2
COc1ccc2c(c1)CC1(CN2C)C(=O)NC(=O)N(c2ccc(F)cc2)C1=O (stereo not given) | -12 | 3 | 72* | -5 | 16 | -3
CC(C)(C)c1ccc(O)c(N=Cc2c(O)ccc3ccccc23)c1 | 5 | -1 | 64* | 1 | -5 | 51*
CCn1c(=O)cc(OCC(=O)N2CCN(Cc3ccc4c(c3)OCO4)CC2)c2ccccc21 | -4 | 2 | 55* | 1 | 14 | 10
CN1CCN(c2ccc(S(=O)(=O)C(F)(F)F)cc2[N+](=O)[O-])CC1 | 15 | -1 | 4 | 15* | 18 | 5
CCCNC(=O)c1c(N)n(Cc2ccc3c(c2)OCO3)c2nc3ccccc3nc12 | 79 | 14 | 0 | 21* | 13 | -10
CC1(C)C[C@H]2C=C(C=O)[C@]3(C=O)C[C@]3(C)[C@H]2C1 | 358* | 2 | -1 | -4 | 10 | -17
CCC(c1nnnn1-c1ccc(OC)cc1)N1CCC2(CC1)C(=O)NCN2c1ccccc1 (stereo not given) | . | . | . | . | . | 5
SMILES | SUMO Mot1 rescue | NTR1 ag | AHR activator | NR3A LBD binder | AI-2 QS mod | Cardio protect
O=P(Nc1ccccc1)(Oc1ccccc1)Oc1ccccc1 | -2 | 4 | 0 | 0 | 18 | 54*
CCCNC(=O)c1c(N)n(Cc2ccco2)c2nc3ccccc3nc12 | 12 | -2 | 32 | -10 | 12 | .
CCCOC(=O)c1ccc(-[n+]2c(-c3ccccc3)cc(-c3ccccc3)cc2-c2ccccc2)cc1 | 1 | 40* | -5 | -7 | 44 | -10
O=C(Nc1cccnc1)c1c(O)c2c(n(Cc3ccccc3)c1=O)CCCC2 | 6 | 0 | -1 | 1 | 3 | -5
Nc1c2c(nc3sc4c(c13)CCCC4)CCCCC2 | 41 | 7 | 58* | -1 | 20 | -28
OCCNc1c2c(nc3ccccc13)CCCC2 | -22 | -1 | 9 | 12* | 23 | 13
Cn1c(=O)c2c(nc(N/N=C/c3c(O)n(C4CCCCC4)c(=S)[nH]c3=O)n2C)n(C)c1=O | 4 | 1 | 11 | -3 | 1 | 68*
CC(C)COC(=O)N1Cc2ccccc2-n2nncc2C1 | . | . | . | . | . | 6
CCOc1cc(C2C(C#N)=C(N)Oc3c2c(=O)oc2ccccc32)ccc1OC(=O)c1cccs1 (stereo not given) | -13 | 2 | 6 | 20* | 29 | 23
COC(=O)C(O)(c1ccc(N=Cc2ccccc2O)c(C)c1)C(F)(F)F (stereo not given) | 0 | 1 | 1 | -5 | 5 | 13
CN1CCN(c2ccc(S(C)(=O)=O)cc2[N+](=O)[O-])CC1 | 9 | 2 | 0 | -3 | 17 | 11
CCC1(c2ccccc2)C(=O)NC(=S)NC1=O | . | . | . | 11* | . | -16
CC(C)(O)/C=C/C(=O)C(C)(O)C1C(O)CC2(C)C3CC=C4C(C=C(O)C(=O)C4(C)C)C3(C)C(=O)CC12C (stereo not given) | . | . | . | -1 | . | -1
CC(C)(C)C(=O)N1Cc2cc(-c3ccccc3)ccc2-n2nncc2C1 | . | . | . | . | . | 2
NC(=O)c1ccc(N=Nc2c(O)[nH]c(=O)[nH]c2=O)cc1 | -11 | -1 | -1 | . | 13 | .
O=C(COC(=O)c1cc(Br)cc(Br)c1O)NC12CC3CC(CC(C3)C1)C2 | . | . | . | . | . | -8
O=C(c1cccnc1)N1Cc2ccccc2-n2nncc2C1 | . | . | . | . | . | 27
COC1CC2C=C(C)C=CC=CC(=O)NC(c3ccccc3)CC=CCCC(O)CC(=O)C2=C1O (stereo not given) | . | . | . | . | . | -20
COc1cccc(C(c2nnnn2C2CCCCC2)N2CCC3(CC2)C(=O)NCN3c2ccccc2)c1OC (stereo not given) | . | . | . | . | . | 15
CCCCn1nnnc1C(c1ccnc2ccccc12)N1CCC2(CC1)C(=O)NCN2c1ccccc1 (stereo not given) | . | . | . | . | . | 3
